Compounds with a hit are over-represented: about 1.6% of the library has one in this group of screens.
hERG WT inh = KCNH2 (human, wildtype) channel inhibition; U2OS, BacMam KCNH2, thallium flux FluxOr; stronger effect = lower value; activity change, % at 1.84 µM; AID 720551; hit rate 0.37% among 340,000; Q12809;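 active = maximum activity change below -70%; inconclusive = maximum activity change between -70% and -50%; inactive = maximum activity change above -50%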
Target sequence (Q12809 whole entry, looked up): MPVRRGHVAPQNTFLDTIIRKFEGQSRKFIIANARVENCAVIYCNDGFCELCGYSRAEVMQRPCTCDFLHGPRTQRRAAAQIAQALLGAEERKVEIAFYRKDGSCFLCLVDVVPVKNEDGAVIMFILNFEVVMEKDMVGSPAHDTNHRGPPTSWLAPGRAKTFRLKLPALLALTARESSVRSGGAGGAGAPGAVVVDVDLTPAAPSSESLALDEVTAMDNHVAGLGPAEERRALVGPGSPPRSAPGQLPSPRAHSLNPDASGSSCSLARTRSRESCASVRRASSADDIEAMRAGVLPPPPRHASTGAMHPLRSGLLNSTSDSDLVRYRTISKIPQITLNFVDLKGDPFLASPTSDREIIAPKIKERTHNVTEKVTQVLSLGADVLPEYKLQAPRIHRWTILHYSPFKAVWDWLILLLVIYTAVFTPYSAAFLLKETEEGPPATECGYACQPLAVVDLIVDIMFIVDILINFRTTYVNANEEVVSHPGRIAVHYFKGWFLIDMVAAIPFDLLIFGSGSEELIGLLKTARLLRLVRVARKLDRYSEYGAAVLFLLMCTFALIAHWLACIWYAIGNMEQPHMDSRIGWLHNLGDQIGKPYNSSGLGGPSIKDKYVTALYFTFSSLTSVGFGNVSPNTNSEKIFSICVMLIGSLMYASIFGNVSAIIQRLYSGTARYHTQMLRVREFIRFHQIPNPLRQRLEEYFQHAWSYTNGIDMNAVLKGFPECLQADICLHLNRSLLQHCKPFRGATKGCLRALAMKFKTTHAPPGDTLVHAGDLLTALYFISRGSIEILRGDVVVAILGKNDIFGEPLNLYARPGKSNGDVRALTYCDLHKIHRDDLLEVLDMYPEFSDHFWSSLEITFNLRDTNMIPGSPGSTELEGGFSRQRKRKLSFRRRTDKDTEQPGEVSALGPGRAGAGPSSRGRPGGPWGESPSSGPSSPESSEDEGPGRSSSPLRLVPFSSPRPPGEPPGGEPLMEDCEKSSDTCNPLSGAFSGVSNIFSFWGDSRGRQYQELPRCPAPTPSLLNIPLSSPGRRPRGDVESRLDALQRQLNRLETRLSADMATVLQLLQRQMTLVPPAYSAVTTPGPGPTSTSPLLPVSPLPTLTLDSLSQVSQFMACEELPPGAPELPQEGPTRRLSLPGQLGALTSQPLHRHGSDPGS
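U2OS cells transduced with wild-type KCNH2 virus are loaded with FluxOr dye for 45 min, and thallium flux is measured in kinetic reads before and after stimulation buffer. Rate constants are normalized to DMSO controls.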
Glioma ERSR ind = inducers of ER stress response in human glioma cells | U87-MG GRP78 promoter luciferase reporter, 16 h | Potency, µM, actives largely listed as activators | hit rate 0.02% among 420,000 | AID 602332; active = well fitted activation curve with a large enough effect; inconclusive = small, poorly fitted or top-dose-only effect; inactive = no such curve, though single readings can be large or run the other way; note: series mostly up to about 76 µM; nearly all actives have a fitted effect of over 35% in size
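ERSR induction read as luciferase luminescence (Bright-Glo, 10 min at room temperature) in stably transfected human U87-MG glioma cells exposed to compounds for 16 h, using GRP78 as sensor.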
Akt phos inh = Akt phosphorylation inhibition; Neuro2A IGF-stimulated pAkt S473 HTRF, 20 min; stronger effect = lower value; activity change, % for hits at 50 µM; hit rate 0.32% among 360,000; AID 651550; in the data active = activity change below about -80%; inconclusive = mostly about -51% to -80%
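Neuro2A cells (4,500/well, DMEM with 0.5% FBS) were treated with compound at a single 50 µM final concentration, stimulated with 6 nM IGF for 20 min at 37 °C, and lysed. Phospho-Akt Ser473 was read by HTRF as 665/615 ratio ×10^4.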
KCNH2 3.1 inh = blocks the human KCNH2 3.1 channel isoform; activity change, % (tested at about 1.8 µM); hit rate 0.95% among 340,000; AID 720553; U2OS KCNH2 3.1, thallium flux FluxOr; stronger effect = lower value;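 active = maximum activity change below -70%; inconclusive = maximum activity change from -70% to -50%; inactive = maximum activity change above -50%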;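 note: thallium influx rate constant from kinetic fluorescence after stimulation buffer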
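FluxOr-based Tl+ influx in U2OS cells transduced with KCNH2 3.1 virus; rate constants normalized to DMSO controls.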
gsp ag = activates gsp, the McCune-Albright syndrome mutation | gsp mutant cells, cAMP HTRF, 30 min | AID 624287 | Potency, µM (highest dose often 76.9 µM), usual class: activators | hit rate 0.13% among 340,000; active = well fitted activation curve with a large enough effect; inconclusive = small, poorly fitted or top-dose-only effect, or another doubt; inactive = no such curve, though single readings can be large or run the other way; cell line not stated here;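 note: phosphodiesterase inhibitor Ro 20-1724 added with compounds to block cAMP breakdown; nearly all actives have a fitted effect of over 60% in size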
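Cells in DMEM/10% FBS with G418 were pretreated with compounds in DMSO plus […] (300 uM stock) for 30 min at 37C. cAMP was measured by HTRF (cAMP-d2 plus anti-cAMP antibody-K) after 30 min at room temperature.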
gsp antagonist = antagonists of gsp mutant (McCune-Albright syndrome) | gsp-mutant cells, cAMP HTRF, 30 min | Potency, µM (doses to about 76.9 µM), most hits filed as inhibitors | hit rate 0.4% among 340,000 | AID 624288; calls by dose curve; cell line not stated here;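 note: intracellular cAMP measured with PDE inhibitor Ro 20-1724 present during compound exposure; nearly all actives have a fitted effect of over 65% in size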
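Cells, 2000/well, grown 16–24 h in DMEM 10% FBS with 0.5 mg/ml G418, then compounds plus […] (300 uM addition stock), 30 min at 37C. cAMP read by HTRF (cAMP-d2 and anti-cAMP antibody-K in lysis buffer) after 30 min RT.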
Numbers stand for hits; - = inactive; ? = inconclusive; . = no result given; [ ] = remark or other dose.

SMILES	hERG WT inh	Glioma ERSR ind	Akt phos inh	KCNH2 3.1 inh	gsp ag	gsp antagonist
CCCCCCCCN1[C@@H](CC(C)=O)c2ccc(/C=C/C(C)=O)cc2S1(=O)=O	.	-	.	.	.	.
c1ccc2c(c1)OCCOCCOCCOCCO2	.	-	.	.	.	.
O=C(O)CCc1cccc2ccccc12	.	-	.	.	.	.
O=C(/C=C/c1ccccc1)NC(=S)Nc1ccc(CN2CCOCC2)cc1	-	-	-	-85.5	-[15.4 µM]	?
OCC1(Cc2ccccc2)CCN(Cc2ccc(-c3ccco3)cc2)CC1	-	-	-	-85.1	-	-
O=[N+]([O-])c1ccccc1CN1CCN(Cc2ccc3ccccc3c2)CC1	-	-	-	-80.4	-	-
CCCOc1ccc(C2=NNC(c3cccs3)=Nc3ccc(OC)cc32)cc1	-	-	-125%	-	-	-
COC(=O)C1=C(C)N(c2cccc(Cl)c2)C(=O)C1	-	-	-118.1%	-	-	-
Cc1cccc(NC(=O)CCN2CCN(C/C=C/c3ccccc3)CC2)c1	-	-	-	-91	-	-
CCN(CC)S(=O)(=O)c1ccc(N2CCCC2)c(NS(=O)(=O)c2ccc(F)cc2)c1	-	-	-	-	25.1µM	-
Cc1cc(C)nc(N/C(=N\S(=O)(=O)Cc2ccccc2)Nc2cccc(Cl)c2C)n1	-	-	-118%	-	-	-
C=C1C[C@@]23CC[C@H]4[C@@](C)(CCC[C@@]4(C)C(=O)O)[C@@H]2CC[C@]1(O)C3	.	-	.	.	.	.
COC(=O)c1sc(NC(=O)COc2ccccc2C)nc1C	-	-	-	-	-[15.4 µM]	-
O=[N+]([O-])c1ccc(C(O)CN2CCN(C/C=C/c3ccccc3)CC2)cc1 (stereo not given)	-93.7	-	-	-112.7	-[15.4 µM]	-
COc1ccccc1C1CN(CC(=O)N2CCC(N3CCOCC3)CC2)Cc2ccccc2O1 (stereo not given)	.	-	.	.	.	.
COCCCn1c(-c2ccccc2)nc2ccccc2c1=O	-	-	-121%	-	-	-
O=C1N=c2ccccc2=C1c1sc(=S)n(-c2ccc(O)cc2)c1O	-	-	-	-	-[15.4 µM]	-
O=c1cc(-c2ccccc2)nc2nc(SCc3ccccc3)[nH]n12	-	-	-	-	-	25µM
O=C1NC[C@H](Cc2ccccc2)N(CC2CCN(CCc3ccc(-c4ccccc4)cc3)CC2)C1=O	-	-	-	-93	.	-
Cc1ccccc1C(=O)NN1CC(C(=O)OCc2ccc(Cl)c(Cl)c2)CC1=O (stereo not given)	-	-	-	-	-	31.6µM
CC(C)c1c(C(=O)NCc2ccccn2)cnn1-c1nccc(-c2ccccc2F)n1	.	-	.	.	.	.
CN(C)CCCNC(=O)C[C@H]1C[C@H](C(=O)N2CCCCC2)[C@@]2(CCc3ccccc3)c3[nH]c4ccc(Cl)cc4c3CCN2C1=O	-120	-	-	-	.	-
CCNc1ncc2nc(-c3cccs3)c(=O)n(CCc3ccccc3)c2n1	.	-	.	.	.	.
COc1ccccc1NC(=O)CN1CCN(Cc2ccccc2)CC1	-	-	-	-	-	-
COCC(=O)Nc1cc(C(=O)N2CCCC2c2nccs2)c2c(c1)nc(-c1ccncc1)n2C (stereo not given)	.	-	.	.	.	.
SMILES	hERG WT inh	Glioma ERSR ind	Akt phos inh	KCNH2 3.1 inh	gsp ag	gsp antagonist
CC(C)(C)n1nnnc1CN1CCN(C2CCCC2)CC1	-	-	-102.6%	-	-	-
CCOc1ccc(-c2nc(C#N)c(NCC3CCCO3)o2)cc1 (stereo not given)	-	-	.	-	-	-
CCNC(=O)c1ccccc1NC(=O)c1cccc(S(=O)(=O)N2CCC(C)CC2)c1	-	-	-100.8%	-	-	-
Cc1c(C(=O)NCc2ccc3c(c2)OCO3)cnn1-c1ncc2c(n1)-c1ccccc1CC2	.	-	.	.	.	.
CN(C)CCCn1cnc2c1c(=O)[nH]c(=O)n2Cc1ccccc1	-	-	-	-	-	-
COc1ccccc1OCC(=O)Nc1nc(C)c(C)s1	-	-	-	-75	-[15.4 µM]	-
